Inhibition data for 30 compounds are collected here from PubChem BioAssay AID425 (Sanford-Burnham Center for Chemical Genomics, 2006).

As usually defined, the inhibition is the relative decrease from the control value, in per cent.

Among all 110,000 compounds or so, about 190 (0.17%) were called active. Shown is part of a subset that was picked to be rich in actives. Potency and affinity values are given separately. Unmarked numbers belong to inactive results. Cut-off read from the data, not from the text of the source: active = inhibition above about 50%; inactive = the rest.

The target in the test is Dual specificity protein phosphatase 6 (Rattus norvegicus) (UniProt Q64346). In words: inhibition of rat DUSP6 enzyme activity – biochemical, in vitro, primary screen (AID 425).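 Note: plate controls were vehicle for no effect and reference inhibitor for full effect.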 The settings on record: recombinant MKP-3 phosphatase activity, fluorescence; at 20 µM; hits give high values.
Chain of Dual specificity protein phosphatase 6 (Rattus norvegicus) (Q64346 whole entry, looked up): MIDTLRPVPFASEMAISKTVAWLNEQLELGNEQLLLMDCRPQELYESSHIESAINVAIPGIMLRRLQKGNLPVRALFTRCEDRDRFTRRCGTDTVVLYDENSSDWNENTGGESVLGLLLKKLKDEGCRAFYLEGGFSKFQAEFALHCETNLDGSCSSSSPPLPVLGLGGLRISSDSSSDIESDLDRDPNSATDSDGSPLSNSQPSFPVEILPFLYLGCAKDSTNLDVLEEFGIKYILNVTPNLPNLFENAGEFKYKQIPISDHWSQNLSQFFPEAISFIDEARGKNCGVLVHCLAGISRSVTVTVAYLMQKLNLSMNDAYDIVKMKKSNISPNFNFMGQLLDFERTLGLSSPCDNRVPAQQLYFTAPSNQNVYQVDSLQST
As to `COc1c(Cl)cc(C(=O)Nc2ccc(N3CCOCC3)cc2)cc1Cl`, the inhibition was 3.1%.

With `O=C1NC(=S)N/C1=C/c1ccc(-c2cccc(Br)c2)o1`, the inhibition was 0.8%.

Consider `Cn1c(-c2ccccn2)nc2ccccc21`, for which the inhibition was 1.2%.

For the compound `NC(=O)C1C(=O)Oc2ccccc2C1=O` (stereo not given), the inhibition is 1.6%.

Consider `CCc1c(C)nc2c(OC)cccc2c1Cl`, for which the inhibition was 2.1%.

Take `O=C(Nc1ccc(-c2nc3ccccc3[nH]2)cc1)c1ccc(Cl)c(Cl)c1`: the inhibition was 51.8% (active).

`O=S(=O)(NCc1ccc(F)cc1)c1ccc2ccccc2c1`: the inhibition was 0%.

As for `O=C1C2=C(C(c3ccccc3)=NCCN2)C(c2ccc(O)cc2)N1c1ccccc1` (stereo not given), the inhibition is 0.2%.

As to `COc1ccc(CN2C(=O)C(O)(CC(=O)c3c(C)n[nH]c3C)c3ccccc32)cc1OC` (stereo not given), the inhibition was -1.9%.

`Cc1cccc(C)c1NC(=O)c1ccc2c(c1)OCCO2`: the inhibition was 2.1%.

For the compound `O=C1/C(=C/c2ccccc2[N+](=O)[O-])SC(=S)N1Cc1ccco1`, the inhibition is 84.3% (active).

`Cn1cnnc1Sc1nc2c(c(=O)n(C)c(=O)n2C)n1C`: the inhibition is -3.7%.

For the compound `CCOCCOC(=O)c1cccc(NC(=O)/C=C/c2ccc(Cl)cc2Cl)c1`, the inhibition was 3.2%.

With `CCN1CCOC(c2ccccc2)C(C(=O)OC)C1C(=O)OC` (stereo not given), the inhibition was 49.2%.

On to `CCOc1ccc(Nc2ccc3noc4c3c2C(=O)c2ccccc2-4)cc1`, for which the inhibition is 3.7%.

In the case of `COc1ccc(/C=N/NC(=O)COc2ccc3c(C)cc(=O)oc3c2)cc1`, the inhibition was -1.4%.

As to `O=C1c2ccccc2-c2onc3ccc(Oc4ccc(Cl)cc4)c1c23`, the inhibition was 92.2% (active).

With `Cc1cc(N)ccc1-n1c(C)ccc1C`, the inhibition is -1.5%.

With `Cc1ccc(NC(=O)C(=O)N/N=C/c2cccs2)cc1`, the inhibition was 0.5%.

For `COCCn1c(SCC(=O)Nc2cccc(OC)c2)nnc1-c1ccc(Cl)cc1`, the inhibition was -2.5%.

Regarding `Cc1ccc(C(=O)O)cc1-n1c(C)ccc1C`, the inhibition is 59% (active).

As to `O=C(CSc1ccc(C(=O)O)cc1)Nc1ccccc1`, the inhibition is 0.1%.

Regarding `COc1ccc(C(=O)/C=C/c2c(Cl)cccc2Cl)cc1`, the inhibition was 10.2%.

For the compound `Cc1ccc(C)n1-c1ccc(C(=O)O)c(Cl)c1`, the inhibition is 28.4%.

For the compound `O=C1NC(=O)N(c2ccccc2)C(=O)/C1=C\c1cccn1-c1cccc([N+](=O)[O-])c1`, the inhibition is 4.5%.

For `CCOc1ccccc1C=Nc1cc(Cl)cc(Cl)c1`, the inhibition was -0.8%.

For `COc1cc2c(C#N)c(N3CCCCC3)nc(N)c2c(N)n1`, the inhibition was 8%.

In the case of `COc1ccc(/C=C2/NC(=O)/C(=C/c3ccc(OC)cc3)C2=O)cc1`, the inhibition was 4.5%.

As for `Oc1c(Br)cc(Br)cc1C=Nc1ccc(Cl)c2cccnc12`, the inhibition was 98.2% (active).

In the case of `Cc1cccc(C=Nc2ccccc2O)c1O`, the inhibition is -0.6%.
